# Results from ChEMBL document CHEMBL3988442, “University of Dundee, Small-Polar-MMV Screening Library” (2021).
# For some assays here: Results with a measured potency or affinity are listed apart.
# Legend:
# Parameters in all cases: scale not given: direction of the effect not stated beside the values
# [1] = target: Protein translocase subunit SecA (Escherichia coli (strain K12)) (UniProt P10408); test: Assay to Identify E. coli SecA ATPase Inhibitors; format: functional; settings: 30 µM
# [2] = target: T1, Ubiquitin-activating enzyme e1, putative (Leishmania donovani (strain BPK282A1)) (UniProt E9BSI1); test: Leishmania donovani Ubiquitin Activating Enzyme (LdE1); format: functional; settings: 30 µM
# T1 sequence (whole entry): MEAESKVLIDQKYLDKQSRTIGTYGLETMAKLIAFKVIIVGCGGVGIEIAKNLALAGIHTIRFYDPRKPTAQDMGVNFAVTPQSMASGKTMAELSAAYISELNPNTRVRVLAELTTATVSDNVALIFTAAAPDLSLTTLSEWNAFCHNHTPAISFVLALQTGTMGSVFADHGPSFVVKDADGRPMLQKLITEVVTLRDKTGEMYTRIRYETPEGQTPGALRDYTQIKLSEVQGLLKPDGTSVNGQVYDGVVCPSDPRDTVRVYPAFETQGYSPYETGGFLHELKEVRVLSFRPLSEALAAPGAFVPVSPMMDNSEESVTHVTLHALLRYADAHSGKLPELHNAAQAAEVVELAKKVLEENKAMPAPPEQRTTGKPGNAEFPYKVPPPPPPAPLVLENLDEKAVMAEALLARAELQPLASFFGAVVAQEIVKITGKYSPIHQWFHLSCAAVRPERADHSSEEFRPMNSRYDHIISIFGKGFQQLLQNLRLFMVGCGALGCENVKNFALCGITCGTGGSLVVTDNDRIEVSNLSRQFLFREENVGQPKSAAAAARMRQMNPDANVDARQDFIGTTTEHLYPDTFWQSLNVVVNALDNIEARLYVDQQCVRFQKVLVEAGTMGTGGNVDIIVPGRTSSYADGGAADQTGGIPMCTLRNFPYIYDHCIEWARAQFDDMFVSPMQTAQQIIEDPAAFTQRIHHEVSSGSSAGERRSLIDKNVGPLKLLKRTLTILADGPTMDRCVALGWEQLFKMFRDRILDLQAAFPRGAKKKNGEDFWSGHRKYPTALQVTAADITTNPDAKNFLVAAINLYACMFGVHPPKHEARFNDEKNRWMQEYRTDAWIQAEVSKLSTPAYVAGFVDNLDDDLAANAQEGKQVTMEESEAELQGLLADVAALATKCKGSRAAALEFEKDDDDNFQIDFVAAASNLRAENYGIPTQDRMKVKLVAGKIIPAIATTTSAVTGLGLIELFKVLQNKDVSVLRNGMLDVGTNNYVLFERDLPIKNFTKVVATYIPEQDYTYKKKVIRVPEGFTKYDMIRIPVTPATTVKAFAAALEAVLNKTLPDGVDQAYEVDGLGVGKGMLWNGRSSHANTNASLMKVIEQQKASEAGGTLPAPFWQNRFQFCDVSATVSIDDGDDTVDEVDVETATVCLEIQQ
# [3] = target: Sialic acid-binding Ig-like lectin 9 (Homo sapiens) (UniProt Q9Y336); test: Hs-Siglec9 ALPHAscreen SOP 20170721; settings: 10 µM
# [4] = system: Trypanosoma cruzi; test: Trypanosoma cruzi phosphomannomutase and mannose-1-phosphate guanylyltransferase assay; format: functional; settings: 10 µM
# [5] = target: T2, Arginase-2, mitochondrial (Homo sapiens) (UniProt P78540); test: in vitro enzyme assay to detect the production of urea directly proportional to the activity of Arginase II; format: functional; settings: 33.3 µM; also: in the data most compounds retested in dose-response had high values
# T2 sequence (whole entry): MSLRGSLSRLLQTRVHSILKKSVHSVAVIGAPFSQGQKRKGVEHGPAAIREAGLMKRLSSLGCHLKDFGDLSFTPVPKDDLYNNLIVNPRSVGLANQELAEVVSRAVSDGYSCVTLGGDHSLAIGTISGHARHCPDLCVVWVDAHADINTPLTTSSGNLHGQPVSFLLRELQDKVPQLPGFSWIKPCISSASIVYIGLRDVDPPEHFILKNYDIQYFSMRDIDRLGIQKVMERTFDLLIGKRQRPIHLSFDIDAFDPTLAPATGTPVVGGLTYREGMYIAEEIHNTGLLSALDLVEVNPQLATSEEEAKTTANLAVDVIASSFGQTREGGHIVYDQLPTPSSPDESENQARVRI
# [6] = target: T3, Proteasome subunit beta (Trypanosoma cruzi) (UniProt O96673); test: Trypanosoma cruzi proteasome chymotrypsin-like activity (TcProtChymo) assay.; also: in the data most compounds retested in dose-response had high values; format: functional; settings: 9.37 µM
# T3 sequence (whole entry): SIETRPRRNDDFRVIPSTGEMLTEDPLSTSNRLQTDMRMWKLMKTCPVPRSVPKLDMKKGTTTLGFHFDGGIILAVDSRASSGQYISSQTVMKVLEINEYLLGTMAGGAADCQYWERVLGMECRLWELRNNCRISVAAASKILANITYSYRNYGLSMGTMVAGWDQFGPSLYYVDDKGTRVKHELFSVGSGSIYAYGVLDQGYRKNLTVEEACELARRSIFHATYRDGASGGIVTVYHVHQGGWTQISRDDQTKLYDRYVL
# [7] = species: Homo sapiens; test: To identify inhibition of the IFN signalling (Jak-Stat) pathway via expression of an eGFP reporter gene under the control of an IFN-stimulated response element (ISRE) containing MxA promoter.; format: functional; settings: 30 µM
# [8] = target: T4, Tyrosyl-tRNA synthetase, putative (Trypanosoma cruzi (strain CL Brener)) (UniProt Q4DSP6); test: Trypanosoma cruzi tyrosyl tRNA synthetase (TcYRS) _High Tyrosine SOP; format: functional; settings: 30 µM; also: in the data most compounds retested in dose-response had high values
# T4 sequence (whole entry): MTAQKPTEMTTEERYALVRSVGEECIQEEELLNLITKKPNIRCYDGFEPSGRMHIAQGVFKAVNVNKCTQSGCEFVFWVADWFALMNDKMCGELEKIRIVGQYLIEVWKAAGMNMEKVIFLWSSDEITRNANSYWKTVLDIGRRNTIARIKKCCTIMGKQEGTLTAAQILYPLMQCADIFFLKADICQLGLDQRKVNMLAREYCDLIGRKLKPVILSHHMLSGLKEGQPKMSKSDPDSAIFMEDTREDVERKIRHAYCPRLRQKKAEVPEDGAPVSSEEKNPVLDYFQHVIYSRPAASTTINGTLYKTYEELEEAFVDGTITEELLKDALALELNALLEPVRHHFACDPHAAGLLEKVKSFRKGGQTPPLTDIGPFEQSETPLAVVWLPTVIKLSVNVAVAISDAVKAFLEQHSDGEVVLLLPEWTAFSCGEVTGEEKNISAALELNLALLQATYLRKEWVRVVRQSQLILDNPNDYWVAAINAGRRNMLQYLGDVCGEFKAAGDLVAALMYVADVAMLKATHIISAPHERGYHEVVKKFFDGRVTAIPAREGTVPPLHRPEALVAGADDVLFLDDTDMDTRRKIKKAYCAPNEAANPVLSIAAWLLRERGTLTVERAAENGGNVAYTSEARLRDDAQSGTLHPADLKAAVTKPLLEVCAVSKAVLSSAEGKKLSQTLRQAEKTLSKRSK
# [9] = target: T4, Tyrosyl-tRNA synthetase, putative (Trypanosoma cruzi (strain CL Brener)); test: Trypanosoma cruzi tyrosyl tRNA synthetase (TcYRS) SOP; format: functional; settings: 30 µM
# [10] = target: Chromo domain-containing protein 1 (Saccharomyces cerevisiae (strain ATCC 204508 / S288c) (Baker's yeast)) (UniProt P32657); test: ScCHD-1 Enzyme Inhibition Assay; format: functional; settings: 30 µM; also: in the data most compounds retested in dose-response had high values
# Sequence of Chromo domain-containing protein 1 (Saccharomyces cerevisiae (strain ATCC 204508 / S288c) (Baker's yeast)) (P32657 whole entry, the tested form may be a part): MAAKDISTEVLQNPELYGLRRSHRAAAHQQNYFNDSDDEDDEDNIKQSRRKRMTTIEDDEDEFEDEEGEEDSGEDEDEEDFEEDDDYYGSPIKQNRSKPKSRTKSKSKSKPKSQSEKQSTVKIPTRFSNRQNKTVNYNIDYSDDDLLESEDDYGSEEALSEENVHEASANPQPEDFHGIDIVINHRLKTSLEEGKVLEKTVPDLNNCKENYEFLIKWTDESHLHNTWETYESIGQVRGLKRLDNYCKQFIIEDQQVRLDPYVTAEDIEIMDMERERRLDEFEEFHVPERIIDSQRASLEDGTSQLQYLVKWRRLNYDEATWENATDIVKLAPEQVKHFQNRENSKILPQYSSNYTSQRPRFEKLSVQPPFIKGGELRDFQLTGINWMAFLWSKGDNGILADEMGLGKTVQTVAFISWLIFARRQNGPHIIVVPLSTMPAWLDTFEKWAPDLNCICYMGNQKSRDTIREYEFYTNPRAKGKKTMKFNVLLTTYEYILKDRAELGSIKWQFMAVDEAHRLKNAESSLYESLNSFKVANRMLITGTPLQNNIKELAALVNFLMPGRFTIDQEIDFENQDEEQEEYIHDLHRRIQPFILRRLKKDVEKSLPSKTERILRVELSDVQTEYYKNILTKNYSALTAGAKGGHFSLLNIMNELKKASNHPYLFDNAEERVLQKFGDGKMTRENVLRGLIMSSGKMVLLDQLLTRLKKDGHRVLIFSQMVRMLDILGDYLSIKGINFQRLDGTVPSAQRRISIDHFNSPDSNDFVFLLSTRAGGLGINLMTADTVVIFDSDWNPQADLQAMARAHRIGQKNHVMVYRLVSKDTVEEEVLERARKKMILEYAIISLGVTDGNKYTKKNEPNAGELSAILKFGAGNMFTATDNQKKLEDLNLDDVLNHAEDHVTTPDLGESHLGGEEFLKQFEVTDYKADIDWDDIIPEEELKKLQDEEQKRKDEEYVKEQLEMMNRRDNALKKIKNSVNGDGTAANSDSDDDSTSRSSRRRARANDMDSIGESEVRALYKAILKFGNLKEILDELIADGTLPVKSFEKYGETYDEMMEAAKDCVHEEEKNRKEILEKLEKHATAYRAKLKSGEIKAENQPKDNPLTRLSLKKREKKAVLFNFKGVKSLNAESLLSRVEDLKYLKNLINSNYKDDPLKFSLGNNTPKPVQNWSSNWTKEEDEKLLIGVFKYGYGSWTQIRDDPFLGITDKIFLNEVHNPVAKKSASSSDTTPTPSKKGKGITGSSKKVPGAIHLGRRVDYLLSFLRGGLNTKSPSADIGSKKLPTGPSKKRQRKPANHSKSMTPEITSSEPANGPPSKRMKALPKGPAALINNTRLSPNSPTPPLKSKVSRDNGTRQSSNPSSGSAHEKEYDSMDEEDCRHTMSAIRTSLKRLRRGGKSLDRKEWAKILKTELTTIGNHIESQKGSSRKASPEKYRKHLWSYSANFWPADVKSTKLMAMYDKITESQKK
# Sequence of Protein translocase subunit SecA (Escherichia coli (strain K12)) (P10408 whole entry): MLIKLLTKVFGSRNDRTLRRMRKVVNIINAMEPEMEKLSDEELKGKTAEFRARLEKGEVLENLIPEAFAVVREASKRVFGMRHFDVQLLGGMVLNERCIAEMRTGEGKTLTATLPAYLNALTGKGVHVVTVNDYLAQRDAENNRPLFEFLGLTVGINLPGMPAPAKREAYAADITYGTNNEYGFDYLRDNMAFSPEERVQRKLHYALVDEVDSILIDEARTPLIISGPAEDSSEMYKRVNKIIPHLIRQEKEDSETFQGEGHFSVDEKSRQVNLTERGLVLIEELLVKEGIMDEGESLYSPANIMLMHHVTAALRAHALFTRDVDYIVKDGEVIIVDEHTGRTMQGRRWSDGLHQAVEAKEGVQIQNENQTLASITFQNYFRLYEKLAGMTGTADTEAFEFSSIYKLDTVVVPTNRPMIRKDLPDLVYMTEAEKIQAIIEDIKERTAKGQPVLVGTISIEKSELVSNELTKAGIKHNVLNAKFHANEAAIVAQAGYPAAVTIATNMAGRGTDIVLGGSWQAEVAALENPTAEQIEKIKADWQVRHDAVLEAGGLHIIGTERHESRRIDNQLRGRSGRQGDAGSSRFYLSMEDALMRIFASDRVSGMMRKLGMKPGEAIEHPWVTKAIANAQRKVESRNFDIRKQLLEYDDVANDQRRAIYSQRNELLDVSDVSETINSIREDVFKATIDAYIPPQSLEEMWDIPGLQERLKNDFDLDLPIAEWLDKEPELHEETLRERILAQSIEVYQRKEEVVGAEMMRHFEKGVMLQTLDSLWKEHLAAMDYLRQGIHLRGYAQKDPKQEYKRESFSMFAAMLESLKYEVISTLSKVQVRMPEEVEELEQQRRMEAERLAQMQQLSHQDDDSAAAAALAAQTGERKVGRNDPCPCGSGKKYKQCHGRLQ
# Sequence of Sialic acid-binding Ig-like lectin 9 (Homo sapiens) (Q9Y336 whole entry): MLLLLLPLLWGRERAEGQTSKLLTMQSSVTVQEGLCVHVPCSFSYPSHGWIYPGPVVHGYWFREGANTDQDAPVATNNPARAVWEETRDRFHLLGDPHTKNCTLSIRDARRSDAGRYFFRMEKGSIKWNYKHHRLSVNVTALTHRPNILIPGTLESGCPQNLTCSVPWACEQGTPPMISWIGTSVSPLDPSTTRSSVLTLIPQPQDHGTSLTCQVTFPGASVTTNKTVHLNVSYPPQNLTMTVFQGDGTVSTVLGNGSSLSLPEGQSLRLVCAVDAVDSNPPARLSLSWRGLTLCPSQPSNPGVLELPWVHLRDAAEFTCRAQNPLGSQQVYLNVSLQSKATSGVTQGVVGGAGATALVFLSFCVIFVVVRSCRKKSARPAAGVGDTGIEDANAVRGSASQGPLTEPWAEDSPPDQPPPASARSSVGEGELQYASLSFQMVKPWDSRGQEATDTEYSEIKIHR
Compound,Percent Effect [1] [%],Percent Effect [2] [%],Percent Effect [3] [%],Percent Effect [4] [%],Percent Effect [5] [%],Percent Effect [6] [%],Percent Effect [7] [%],Percent Effect [8] [%],Percent Effect [9] [%],Percent Effect [10] [%]
CN1CCN(c2cc(CNC(=O)c3ccc(=O)n(C)c3)ccn2)CC1,-2.29,20.5,-8.46,7.04,2.87,13.9,13.3,-0.478,22.9,-8.95
CC(C)CNC(=O)c1ccc2nnc(C3CCN(S(C)(=O)=O)C3)n2c1 (stereo not given),-3.3,-3.9,1.06,-1.27,0,3.44,-2.55,-0.526,2.56,-1.85
Cc1nc(C2CCCN2Cc2ncc(C(C)C)o2)no1 (stereo not given),-0.503,2.67,-1.37,-0.803,-0.444,1.44,13.4,-1.58,-5.13,-7.52
O=C(c1ccc(F)cc1F)N1C[C@@H](O)[C@H](N2CCOCC2)C1,-1.31,20,-7.22,-0.789,-3.1,17.9,2.56,1.06,17.5,-25.9
Cc1ccc(S(=O)(=O)N2CCOc3ccccc32)cc1C(=O)O,-0.902,-5.13,-13.7,-1.03,1.23,11.5,1.07,-7.18,6.02,-6.35
O=C(c1ccco1)N1C[C@H]2CCCN(Cc3cccs3)[C@H]2C1,-3.68,14.3,-9.29,-4.58,-2.02,15.1,28.2,3.68,7.69,-4.26
Cc1ccc(OCCC(=O)N2CCN(c3cnccn3)CC2)cc1C,1.26,13,-2.1,-5.78,3.48,14.9,16.1,6.86,18.8,-6.5
Cc1cccc(CN2C[C@@H]3CN(C(=O)[C@H]4CCCO4)C[C@@H]3C2=O)c1,-6.54,24.7,2.65,3,-2.28,16.4,5.56,9.66,20,-6.96
